# From PubChem BioAssay AID624288 (National Center for Advancing Translational Sciences (NCATS), 2012)
# Hit rate of the full screen: of about 340,000 compounds, about 1,400 (0.41%) were called active. Roughly 4% stayed inconclusive and do not appear here. Calls come from the whole dose curve; cell line not stated here. The list comes from a sample in which actives are over-represented; it also holds similar structures and randomly drawn compounds. Entries that show only a call come without a potency.
# Test: qHTS for Antagonists of gsp, the Etiologic Mutation Responsible for Fibrous Dysplasia/McCune-Albright Syndrome: qHTS; note: nearly all actives have a fitted effect of over 65% in size
# Conditions: gsp-mutant cells, cAMP HTRF, 30 min; series mostly up to 76.9 µM
# From the text: McCune-Albright syndrome (MAS) is a rare disease caused by somatic mutations in Gsgsp), a widely expressed protein central in signal transduction from G-coupled protein receptors (GPCRs). The disease symptoms are diverse, owing to the fact that the patients are mosaics with varying degrees of tissue involvement. Greater than 90% of the mutations in Gs in MAS occur at the R201 position and are equally divided between R201H and R201C. The R201 residue is central in the intrinsic GTPase activity of Gs and the H and C mutations lead to loss of, or impairment of, the GTPase activity. The intrinsic GTPase activity is necessary to terminate the interaction between Gs and adenylate cyclase, and to terminate the cAMP-mediated signaling of the given GPCR pathway. Thus, these activating mutations lead to ligand-independent activation of GPCR pathways. The tissue phenotype is determined by the role of Gs in the function of a given cell, and excess Gs/cAMP signaling in that cell. For example, pituitary somatotrophs overproduce growth hormone in a growth hormone releasing hormone-independent fashion, and gigantism/acromegaly ensues. Skeletal stem cells in the bone marrow behave as if they are under constant parathyroid hormone stimulation and fail to differentiate into osteoblasts and osteocytes, and proliferate as immature osteogenic cells and lead to the marrow fibrosis of fibrous dysplasia of bone. The goal of this project is to identify molecules with inhibitory activity at gsp mutations that will not only allow for in-depth study of the underlying molecular and cellular pathophysiology, but also serve as compounds from which drugs to treat FD/MAS can be developed NIH Chemical Genomics Center [NCGC] NIH Molecular Libraries Probe Centers Network [MLPCN] MLPCN Grant: IRP-FT-DE-2011-01 Assay Submitter (PI): Michael Collins, NIDCR
# 1.#Seed 2000 cells/well in 6 ul DMEM 10% FBS, 1% Pen/Strep, 0.5 mg/ml G418 2.#Incubate 16-24 hr at 37C, 5% CO2, 95% humidity 3.#Aspirate leaving 1 ul residual volume 4.#Dispense 5 ul/well DPBS + 1 mM CaCl2, 0.5 mM MgCl2, 0.05% BSA, 0.005% Tween 20 5.#Aspirate leaving 2 ul residual volume 6.#Dispense 23 nl/well compounds in DMSO 7.#Dispense 1 ul/well 300 uM Ro-20174 in DMEM 10% FBS 8.#Incubate 30 min at 37C, 5% CO2, 95% humidity 9.#Dispense 1.5 ul/well HTRF reagent: cAMP-d2 in lysis buffer 10.#Dispense 1.5 ul/well HTRF reagent: anti-cAMP antibody-K in lysis buffer 11.#Incubate 30 min at room temperature 12.#Detect HTRF signal using EnVision plate reader
# Potency is the fitted concentration of half-maximal effect.
row,Structure (SMILES),Potency
1,CC1=CC(=Cc2sc3ccccc3[n+]2C)C=C(C)O1,44.7 µM (active)
2,CC[C@H]1CN2CCc3cc(OC)c(OC)cc3[C@@H]2C[C@@H]1C[C@H]1NCCc2cc(OC)c(OC)cc21,inactive
3,CCC(=O)CC(c1ccc([N+](=O)[O-])cc1)c1c(O)c2ccccc2oc1=O (stereo not given),31.6 µM (active)
4,COc1ccc(-n2c(-c3ccccc3)nc3ccccc3c2=O)cc1,inactive
5,CC(=O)OC1C2(CC3N4C(=O)C5(CO)SSC4(CC31O)C(=O)N5C)OC(C)C(C)(C)C2=O (stereo not given),inactive
6,Cc1ccc(-n2c(-c3ccc([N+](=O)[O-])cc3)nc3ccccc3c2=O)cc1,inactive
7,CN(C)C(=O)NC(O)C(Cl)(Cl)Cl (stereo not given),inactive
8,COc1cc(C(c2c(O)c3ccccc3oc2=O)c2c(C)n(C)n(-c3ccccc3)c2=O)ccc1O (stereo not given),inactive
9,COC(=O)C1=C(c2c(C)noc2C)C[C@@H]2CC[C@H]1N2C(=O)NCc1ccc2c(c1)OCO2,inactive
10,C=CCn1c(O)c(/C=N/N2CCOCC2)c(=O)[nH]c1=S,inactive
